According to PubChem BioAssay AID1220 (Sanford-Burnham Center for Chemical Genomics, 2008):
Screen size: about 190,000 compounds; about 1,300 (0.68%) were called active. The sample holds actives, similar compounds and a random draw of the others, so the mix is not that of the screen. Rule as the data show it: active = inhibition above about 50%; inactive = the rest.

What follows are compounds tested against Mannose-6-phosphate isomerase (Homo sapiens) (UniProt P34949) (assay: MPI inhibition at elevated mannose 6-phosphate – biochemical, fluorescence intensity, high mannose 6-phosphate, primary screen (AID 1220)). Settings: recombinant PMI enzyme, coupled fluorescence intensity; at 20 µM; active compounds read high.
Sequence of Mannose-6-phosphate isomerase (Homo sapiens) (P34949 whole entry, looked up): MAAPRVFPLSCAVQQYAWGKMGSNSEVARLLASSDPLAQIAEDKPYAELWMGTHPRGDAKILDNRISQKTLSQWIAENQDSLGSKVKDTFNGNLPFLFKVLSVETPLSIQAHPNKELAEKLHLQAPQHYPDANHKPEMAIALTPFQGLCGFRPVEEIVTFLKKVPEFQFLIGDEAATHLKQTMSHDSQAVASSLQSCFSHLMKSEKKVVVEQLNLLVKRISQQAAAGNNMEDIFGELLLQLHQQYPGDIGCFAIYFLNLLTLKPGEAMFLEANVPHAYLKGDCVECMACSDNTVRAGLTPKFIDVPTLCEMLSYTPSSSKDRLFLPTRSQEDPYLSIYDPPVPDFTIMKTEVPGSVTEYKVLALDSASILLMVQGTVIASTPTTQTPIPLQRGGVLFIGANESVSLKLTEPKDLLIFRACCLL

SMILES	inhibition
CC(C)C(=O)NC(c1cccs1)c1cc([N+](=O)[O-])c2cccnc2c1O (stereo unspecified)	46.5% (inactive)
COc1cc(OC)c(C2CC(=O)N3CN(c4ccc(C)cc4)CSC3=C2C#N)cc1OC (stereo unspecified)	28.2% (inactive)
COc1cc2c(cc1OC)CN(Cc1cc(OC)c(O)c(OC)c1)CC2	69.5% (active)
COc1ccc2nc(SCC(C)=O)c(C#N)cc2c1	-92.4% (inactive)
Cc1nc([N+](=O)[O-])nn1C12CC3CC(CC(Cl)(C3)C1)C2	-2.6% (inactive)
CNc1nc(-c2ccccc2)cc(C)c1S(C)(=O)=O	56% (active)
O=C(N/N=C/c1ccc2c(c1)OCO2)c1sc2cccc(Cl)c2c1Cl	12.6% (inactive)
COC(=O)COc1ccc(S(=O)(=O)N2CCN(c3ccccc3)CC2)cc1	-8.3% (inactive)
NC(=O)C1=C[C@@H](c2ccc(Br)cc2)C[C@@H](OCc2ccc(CO)cc2)O1	27.4% (inactive)
O=C(Oc1ccc2ccc(=O)oc2c1)C1CCCCC1	-2.5% (inactive)
CC1CCN(S(=O)(=O)c2ccc(NC(=S)NC(=O)c3ccc(Cl)cc3)cc2)CC1	-6.2% (inactive)
Cc1ccc(NC2=C/C(=N\S(=O)(=O)c3cccs3)c3ccccc3C2=O)c(C)c1	50.1% (active)
CCOC(=O)c1cc(CC)sc1/N=C/C1=C(O)CC(C)(C)CC1=O	7.3% (inactive)
COc1cccc(CC2(CO)CCN(Cc3ccc4cccc(F)c4n3)CC2)c1	13.1% (inactive)
O=[N+]([O-])c1ccc(Cc2ccncc2)cc1	-1.9% (inactive)
CCc1c(C(C)S(=O)(=O)c2ccc(C)cc2)[nH]c(=O)n1-c1ccc(OC(F)(F)F)cc1 (stereo unspecified)	-28.2% (inactive)
Cc1cc2nn(-c3cccc4ccccc34)nc2cc1N	75.5% (active)
O=c1[nH]ccc2c([N+](=O)[O-])cccc12	55.2% (active)
CC1CCC2(CC1)NC(=O)N(NC(=O)CCl)C2=O (stereo unspecified)	-10.3% (inactive)
CC1(C)NC(=O)N(CC(O)COc2ccc(-c3ccccc3)cc2)C1=O (stereo unspecified)	-0.4% (inactive)
COC(=O)COc1ccc(S(=O)(=O)NCc2cccnc2)cc1	4.3% (inactive)
O=C(Nc1ccccc1)c1ccc(NCCN2CCOCC2)c(S(=O)(=O)N2CCOCC2)c1	1.4% (inactive)
CC1C2CC(C(S(=O)(=O)N3CCOCC3)C2=O)C1(C)C (stereo unspecified)	8.3% (inactive)
O=C(Nc1ncc(Cc2cccc(Cl)c2Cl)s1)c1ccc([N+](=O)[O-])cc1	-1% (inactive)
Cc1ccc(Nc2nnc(SCc3cc(=O)n4ccsc4n3)s2)c(C)c1	8.6% (inactive)
CN(C)C(=O)C[n+]1cccc(/C=N/O)c1	-5.5% (inactive)
